# Values joined by “and” are separate entries in the source; they are usually repeats but may differ in a detail not shown here. Equal entries are not always repeated. Inconclusive results are not listed. Entries that show only a call come without a potency. A number with no mark means an inactive call. Active and inactive are the calls of the source. Calls come from the whole dose curve; as a rule, active = well fitted inhibition curve with a large enough effect in the repeat runs; inconclusive = weak or mixed curves, or effect the other way; inactive = no such curve, though single readings can be large or run the other way.
# Assay: qHTS assay to identify small molecule antagonists of the retinoic acid receptor (RAR) signaling pathway (AID 1159552; note: nearly all actives have a fitted effect of over 50% in size)
# Settings: C3RL4 RARE luciferase reporter, retinol-stimulated, 6 h; series mostly up to 92.4 µM
# Description: National Center for Advancing Translational Sciences [NCATS]
# NIH Chemical Genomics Center [NCGC]
# U.S. Environmental Protection Agency [EPA]
# National Institutes of Environmental Health Sciences [NIEHS]
# National Toxicology Program [NTP]
# U.S. Food and Drug Administration [FDA]
# All-trans Retinoic acid (atRA) is the potent natural metabolite of retinol and plays an important role in normal embryonic development and maintenance of cellular phenotype in adult animals. atRA is the activating ligand for the retinoic acid receptors (RARs) which form heterodimers with retinoid X receptors (RXRs) on the retinoic acid response element (RARE). Through activation of the RAR/RXRs nuclear receptors, atRA regulates the transcription of a large number of protein-coding genes and regulatory RNAs. Intracellular levels of atRA are controlled by the retinol signaling pathway (RSP) that regulates the biosynthesis and catabolism of atRA to maintain physiological levels. Chemicals that interfere with the RSP can cause abnormal intracellular levels of atRA and therefore are potential developmental toxicants. To assess compounds for the potential adverse effect on embryonic development through interfering with retinol signaling, a cell-based RARE luciferase reporter gene assay was used. C3RL4 cell line (OARSA/CFSAN/FDA, Laurel, MD) was used to screen Tox21 10K compound library for identifying inhibitors of the RSP.
# Tox21 Assay Protocol Summary:
# C3RL4 cells were seeded at 1,000/well in 4 uL of assay medium into white solid 1,536-well tissue culture plates (Greiner Bio-One North America Inc. Monroe, NC) using a Multidrop Combi (Thermo Scientific, Waltham, MA) dispenser. After incubation at 37 C and 5% CO2 for an overnight, 23 nL of compounds dissolved in DMSO, positive control or DMSO only were transferred by a Pintool station (Kalypsys, San Diego, CA). One ul of 1 uM (final concentration) of Retinol was added right after the compound addition by using a Flying Reagent Dispenser (FRD) (Aurora Discovery, San Diego, CA). After 6 hr incubation at 37 C and 5% CO2, 5 uL of Amplite Luciferase reagent (AAT Bioquest Inc. Sunnyvale, CA) was added to each assay plate using an FRD. Luminescence was quantified on a ViewLux plate reader (PerkinElmer, Waltham, MA) after 30 min incubation at room temperature.
# Potency is the fitted concentration of half-maximal effect.
SMILES,Potency,"activity, negative = inhibition"
C=CC(=O)OCCOC(=O)C=C,inactive,–
CC(CO)Oc1ccccc1 (stereo not given),inactive,–
O=C(Oc1ccccc1)Oc1ccccc1,inactive,–
COc1ccc(NC(=O)CC(C)=O)cc1,inactive,–
O=C1OC2(c3ccc(O)cc3Oc3cc(O)ccc32)c2ccc(N=C=S)cc21,inactive,–
OC1CCC(C2CCCCC2)CC1 (stereo not given),inactive,–
Cc1c(N)cccc1C(F)(F)F,inactive,–
ClCCl,inactive,–
CC(C)(C)CC(C)(C)c1ccc(Nc2ccc(C(C)(C)CC(C)(C)C)cc2)cc1,–,-23.1% [at 8.39 µM]
COc1cc(C)ccc1O,inactive,–
O=C(/C=C/c1ccccc1)OC/C=C/c1ccccc1,inactive,–
C=CC(=O)Nc1cc2c(Nc3ccc(F)c(Cl)c3)ncnc2cc1OCCCN1CCOCC1,7.5 µM (active),–
CC(C(=O)O)c1ccc2c(c1)[nH]c1ccc(Cl)cc12 (stereo not given),inactive,–
Cc1ccc(O)c(N)c1,inactive,–
O=C(c1ccc(O)c(O)c1)c1ccc(O)cc1O,inactive,–
Cc1cc(C)c(/C=C2\C(=O)Nc3ccccc32)[nH]1,inactive,–
CCc1ccc(Br)cc1,inactive,–
O=C(O)CCN(C1(C(=O)NO)CCCC1)S(=O)(=O)c1ccc(Oc2ccc(F)cc2)cc1,inactive,–
C1CCC(SSC2CCCCC2)CC1,inactive,–
Cc1ccc(C(C)C)cc2c(C)ccc1-2,inactive,–

SMILES,Potency,"activity, negative = inhibition"
CCOC(=O)c1ccc(C2CCC(NC[C@H](O)COc3ccc(O)c(NS(C)(=O)=O)c3)CC2)cc1 (stereo not given in full),56.4 µM (active),–
Cc1c(C)c2c(c(C)c1OC(=O)c1cccnc1)CC[C@@](C)(CCC[C@H](C)CCC[C@H](C)CCCC(C)C)O2,inactive,–
Nc1nc2c(ncn2COCCO)c(=O)[nH]1,inactive,–
C#C[C@]1(O)CC[C@H]2[C@@H]3[C@H](C)CC4=C(CCC(=O)C4)[C@H]3CC[C@@]21C,29.8 µM (active),–
NC[C@H]1O[C@H](O[C@H]2[C@H](O[C@@H]3O[C@H](CO)[C@@H](O)[C@H]3O)C(O)[C@H](N)C[C@@H]2N)[C@H](N)[C@@H](O)[C@@H]1O (stereo not given in full),–,-17.9% [at 8.39 µM]
OCC(F)(F)F,inactive,–
CC(C)(C)NSc1nc2ccccc2s1,inactive,–
CCCNCCC,inactive,–
COc1c(C)c2c(c(O)c1C/C=C(\C)CCC(=O)OCCN1CCOCC1)C(=O)OC2,inactive,–
Sc1nc2ccccc2s1,inactive,–
CCC(=O)C(=O)CC,inactive,–
COc1ccc(-c2coc3cc(O)ccc3c2=O)cc1,inactive,–
Cc1cc(-c2ccc(N=Nc3cc(S(=O)(=O)O)c4ccccc4c3N)c(C)c2)ccc1N=Nc1cc(S(=O)(=O)O)c2ccccc2c1N,inactive,–
O=C(O)c1cc(O)c2ccccc2c1O,68.6 µM (active),–
Cc1c2ccccc2c(C)c2c1ccc1ccccc12,inactive,–
OC/C=C/CO,inactive,–
CCc1oc2ccccc2c1C(=O)c1cc(I)c(O)c(I)c1,inactive,–
Cc1ccc(C(=O)O)cc1,inactive,–
COc1ccc2c(c1)c(CC(=O)OC/C=C(\C)CC/C=C(\C)CCC=C(C)C)c(C)n2C(=O)c1ccc(Cl)cc1,inactive,–
CC(=O)[C@H]1CC[C@H]2[C@@H]3CCC4=CC(=O)CC[C@]4(C)[C@H]3CC[C@]12C,48.3 µM (active) and 30.6 µM (active),–

# Reference: PubChem BioAssay (Tox21)
